Screening results: PubChem, National Center for Advancing Translational Sciences (NCATS)
A selection: hits, their analogues and other compounds. The true share with any hit is near 21%.
VP16 counter – counter-screen for ROR gamma inhibitors: Gal4-VP16 reporter | Drosophila S2 Gal4-VP16 UAS-luciferase, luminescence, 20 h | Potency, µM (doses to about 53.6 µM), inactives show top-dose activity, negative = inhibition, actives largely listed as inhibitors | hit rate 3.5% among 310,000 | AID 2546;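 also: Gal4-VP16 expression switched on by copper sulfate through the metallothionein promoter; potency is read from the fitted curve at half-maximal effect; nearly all actives have a fitted effect of over 50% in size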
RORgamma inh – ROR gamma (mouse) transcription inhibition; Potency, µM (doses to about 53.6 µM), for inactives: at the highest dose activity change, negative = inhibition, actives largely listed as inhibitors; hit rate 5.4% among 310,000; AID 2551; Drosophila S2 Gal4-RORgamma UAS-luciferase reporter, 20 h; P51450; also: potency is read from the fitted curve at half-maximal effect; nearly all actives have a fitted effect of over 60% in size
Target sequence (P51450 whole entry, looked up, the tested form may be a part): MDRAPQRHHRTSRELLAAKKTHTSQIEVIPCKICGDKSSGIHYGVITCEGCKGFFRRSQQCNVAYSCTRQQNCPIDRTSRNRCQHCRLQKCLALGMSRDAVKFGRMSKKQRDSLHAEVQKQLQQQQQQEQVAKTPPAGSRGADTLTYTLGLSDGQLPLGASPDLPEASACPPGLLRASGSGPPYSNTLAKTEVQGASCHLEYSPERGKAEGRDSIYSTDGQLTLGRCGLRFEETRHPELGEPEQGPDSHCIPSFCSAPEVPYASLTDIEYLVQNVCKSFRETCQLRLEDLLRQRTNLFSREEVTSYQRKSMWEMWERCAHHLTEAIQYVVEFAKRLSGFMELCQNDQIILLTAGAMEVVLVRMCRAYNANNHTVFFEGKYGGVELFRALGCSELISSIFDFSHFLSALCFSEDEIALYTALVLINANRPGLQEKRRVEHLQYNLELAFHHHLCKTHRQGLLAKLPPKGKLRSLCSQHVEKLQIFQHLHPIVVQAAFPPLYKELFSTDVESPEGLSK
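ROR gamma transcriptional activity was tracked as Gal4-UAS luciferase output in stably transfected Drosophila Schneider cells, with compound added 1 hr before 700 uM copper sulfate induction and a 20 hr ambient-temperature incubation.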
DT40 TDP1 CPT – growth inhibition of DT40 Tdp1-/-;hTDP1 cells with camptothecin (screen for TDP1 inhibitors); chicken DT40 Tdp1-/-;hTDP1 cells + 20 nM CPT, ATP luminescence, 48 h; Potency, µM (series often up to 46.2 µM), inactives show top-dose activity change, negative = growth inhibition, usual class: inhibitors; hit rate 12% among 420,000; also: potency is read from the fitted curve at half-maximal effect; nearly all actives have a fitted effect of over 55% in size
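Cell growth measured by CellTiter-Glo luminescence after a minimum 48 h, 37 C compound exposure with 20 nM CPT in Tdp1-knockout DT40 cells stably expressing hTDP1, seeded 400/well; qHTS titration format.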
ELG1 DNA repair – ELG1-dependent DNA repair inhibition; hit rate 2.3% among 330,000; HEK293T ELG1-luciferase reporter, luminescence, 16 h; DNA damage induced by 5-fluorouridine; Potency, µM (highest dose often 46.1 µM), without a hit: at the top dose activity change, negative = inhibition, actives largely listed as inhibitors; also: potency is read from the fitted curve at half-maximal effect; nearly all actives have a fitted effect of over 55% in size
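Luminescence from the luciferase reporter, measured 30 min after ONE-Glo reagent at room temperature, was the read-out. Beforehand, 2,000 cells per well were exposed for 16 hr at 37 °C to 5-fluorouridine together with compound or vehicle.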
DT40 TDP1 no CPT – qHTS for Inhibitors of human tyrosyl-DNA phosphodiesterase 1 (TDP1): qHTS in cells in absence of CPT; DT40 Tdp1-/- hTDP1 cells, no CPT, ATP luminescence, 48 h; Potency, µM (doses to about 46.2 µM), for the others: at the top dose activity change, negative = growth inhibition, hits mostly inhibitors; hit rate 15% among 420,000; also: potency is read from the fitted curve at half-maximal effect; nearly all actives have a fitted effect of over 55% in size
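Readout: luminescence from CellTiter-Glo after 30 min in the dark at RT. Cells: DT40 Tdp1-/- with stable hTDP1, 400/well. Exposure: compounds alone, ≥48 hr, 37 °C.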
IL1B secr inh – inhibitors of inflammasome signaling (IL-1 beta secretion); THP-1 LPS/ATP IL-1B secretion, AlphaLISA, 16 h; stronger effect = lower value; activity change, % at 57.5 µM; hit rate 4.7% among 360,000; in the data active = activity change below about -50%; inconclusive = mostly about -30% to -49%
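Secreted IL-1B measured by AlphaLISA bead assay after 16 h compound exposure of THP-1 cells; compounds (final up to 57.5 uM) added 1 h before LPS (250 ng/mL) and ATP (1.25 mM) stimulation; lower signal means less secretion.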
* hit, by the source's call; u = inconclusive; x = not tested or not shown; [ ] = dose if it differs, or a comment. Unless noted, calls follow the shape of the dose curve; as a rule, active = well fitted curve in the direction sought with a large enough effect; inconclusive = small, poorly fitted or top-dose-only effect, or another doubt; inactive = no such curve, though single readings can be large; an effect the other way counts as inactive or inconclusive. % is scaled to controls: 0 for no effect and ±100 for the full control effect.

SMILES	VP16 counter	RORgamma inh	DT40 TDP1 CPT	ELG1 DNA repair	DT40 TDP1 no CPT	IL1B secr inh
CCOC(=O)c1c(C)[nH]c(C(=O)COC(=O)CCNS(=O)(=O)c2ccc(NC(C)=O)cc2)c1C	x	x	0%	0%	-15%	-3
COc1ccc(C)cc1NC1(c2ccccc2)C(=O)c2ccccc2C1=O	x	x	9%	x	4%	x
CCC/C(=C1/c2ccccc2C(=O)N1c1ccccc1)c1ccc(O[C@@H]2CCCCO2)cc1	x	x	u	14%	16µM*	42
COc1cc(C(=O)C(=O)c2ccc(OC)c(OC)c2)ccc1O	x	x	18%	x	-1%	6
CCCCNC(=O)NS(=O)(=O)c1ccc(C(=O)O)cc1	5%	-13%	x	x	x	x
CCCCN(C(=O)CSc1nnc(Nc2ccccc2)s1)c1c(N)n(CCC)c(=O)[nH]c1=O	-2%	-11%	0%	-5%	9%	20
O=C(NCc1cccnc1)c1cc(-c2cccs2)on1	-7%	15%	13µM*	u	u	67
c1csc(-c2nn3c(-c4ccncc4)nnc3s2)c1	1%	5%	x	-11%	x	x
CCOC(=O)C1CCCN(C(=O)c2ccc(Cl)c(S(=O)(=O)N3CCCCCC3)c2)C1 (configuration not stated)	u	u	-2%	10µM*	u	-14
Cc1ccc(C)c(-c2ccc(=O)n(Cc3cccc(Br)c3)n2)c1	-2%	9%	-18%	6%	u	-98*
CCc1ccccc1NC(=S)N(CCN(C)C)Cc1cccs1	2%[10 µM]	11µM*	-11%	u	-26%	-13
COc1ccc(C(=O)N2CCCC(C)(C(=O)NS(=O)(=O)C3CC3)C2)c(OC)c1 (configuration not stated)	x	x	2.1µM*	x	3.7µM*	39
COc1cccc(-c2nc(NCCN3CCOCC3)c3ccccc3n2)c1O	-27%	-20%	15µM*	u	18µM*	0
CCC(=O)N1CCc2cc(S(=O)(=O)Nc3ccc4c(c3)OCCO4)ccc21	u	u	9.2µM*	u	5.2µM*	u
CC1(C)OC2C(CO)OC(n3cnc4c(=S)nc[nH]c43)C2O1 (configuration not stated)	-7%	-31%	-2%	u	-1%	5
CC1CCCC(C)N1C(=O)CN1C(=O)NC2(CCCCCC2)C1=O (configuration not stated)	x	x	8%	x	-25%	9
C=CC[C@]12C[C@@H](OC)C(=O)C=C1O[C@@H](c1ccc(OC)c(OC)c1)[C@H]2C	x	x	18µM*	x	u	3
Cc1ccc(S(=O)(=O)N(C(=O)c2ccncc2)c2ccc3oc4c(c3c2)CCCC4)cc1[N+](=O)[O-]	1%	22%	-2%	2%	-8%	9
CCC(C)c1ccccc1NC(=O)C(C)N(C)Cc1cccc(OC)c1 (configuration not stated)	-15%	11%	u	u	16µM*	-6
Cc1ccc(/C([O-])=C(/C(=S)NCc2ccccc2)[n+]2ccccc2)cc1[N+](=O)[O-]	2%	u	-24%	-4%	u	-24
COc1ccc(N2CCN(C(=O)c3cc4c(=O)oc5ccc(C)cc5c4s3)CC2)cc1	x	x	-1%	x	-13%	x
Cc1cc(C)cc(N(CC(=O)NC2CCC(C)CC2)S(=O)(=O)c2c(C)noc2C)c1 (configuration not stated)	2%	-22%	21µM*	29%	u	-7
O=C(c1ccccc1)N1N=C(C(F)(F)F)CC1(O)c1ccc(F)cc1 (configuration not stated)	u	20µM*	u	-16%	u	-4
C/C(=N\NC(=O)COc1ccccc1-c1ccccc1)c1cccnc1	5%	20%	u	u	21µM*	19
CCOc1ccc(N2C(=O)N(Cc3ccc(C)cc3C)c3ccccc3S2(=O)=O)cc1	x	x	u	x	16µM*	x
SMILES	VP16 counter	RORgamma inh	DT40 TDP1 CPT	ELG1 DNA repair	DT40 TDP1 no CPT	IL1B secr inh
COC(=O)C1(C(=O)OC)C/C=C\CCN(S(=O)(=O)c2ccccc2[N+](=O)[O-])CC1	x	x	u	x	u	32
Cc1nc(SCc2nc3ccccc3[nH]2)c2oc3cc([N+](=O)[O-])ccc3c2n1	x	x	x	23µM*	x	x
N#Cc1ccc(-c2nc3ccccc3c(=O)n2O)cc1	u	16µM*	-18%	u	u	-1
N=c1c2c(-c3ccccc3)c(-c3ccccc3)n(Cc3ccco3)c2ncn1CCCN1CCOCC1	u	u	u	-11%	3.7µM*	-96*
CN(C)c1cccc(C(=O)NNC(=S)NC2CC3CCC2C3)c1 (configuration not stated)	-14%	4µM*	u	u	u	-26
Cc1ccc(CNC(=O)Cn2c(=O)n(-c3ccc(Cl)cc3)c(=O)c3c(C)c(C)sc32)cc1	x	x	-8%	x	-4%	x
CCc1cc(CNC(=O)CC2C(=O)NCCN2Cc2ccc(-c3ccccc3)cc2)on1 (configuration not stated)	-5%	7%	-14%	-2%	u	11
NC(=O)c1ccccc1NC(=O)/C=C/c1ccccc1	-14%	-37%	u	u	21µM*	-12
Cc1csc(NC(=O)c2ccc(S(=O)(=O)N3CCCC3)cc2)n1	7%	-2%	u	-12%	-25%	0
CCCNC(=O)C1(C)CCCN(CC(=O)c2ccc3c(c2)OCCO3)C1 (configuration not stated)	x	x	-23%	x	-12%	0
CN(C)c1ccnc(Oc2ccc(C(C)(C)C)cc2)c1C#N	8%	u	u	u	16µM*	42
CC1CCCN(c2nc3c(c(=O)[nH]c(=O)n3C)n2CCSc2nc3ccccc3o2)C1 (configuration not stated)	-8%	1%	-7%	-6%	-18%	12
Cc1nnc(NC(=O)CSc2nccn2Cc2ccc(F)cc2)s1	-1%	-25%	u	15%	u	37
Cc1cccc(N2CCN(C(=O)CCS(=O)(=O)c3ccc4c(c3)NC(=O)CO4)CC2)c1C	2%	10%	u	-15%	u	-11
COc1ccc(CNCc2cn(-c3cccc(F)c3)nc2-c2ccc(C)o2)cc1	1%	-2%	u	-18%	16µM*	-87*
